Laboratory results reported in ChEMBL document CHEMBL4513146, “CO-ADD screening of Karazin Kharkiv National University (Ukraine) compounds”.
Potency and affinity values are given separately.

Tested on: Klebsiella pneumoniae
Conditions: Concentration 32 ug.mL-1;; ASSAY_TEST Inhibition of Bacterial Growth; detection method Absorption (OD600); MEDIA CAMHB; plate type 384well; NBS; CORNING #3640; time 18 hr

Row | Structure (SMILES) | Inhibition [%]
1 | Cc1ccc(NC(=O)Cn2nc3c(Oc4ccccc4)nccn3c2=O)c(Br)c1 | -5.15
2 | COC(=O)c1ccc(CN(c2cccc(F)c2)S(=O)(=O)c2ccc3nncn3c2)o1 | 8.3
3 | CCc1ccc(N(Cc2cccc(OC)c2)S(=O)(=O)c2cccn3cnnc23)cc1 | 14.16
4 | CCc1ccc(N(Cc2ccc(F)cc2)S(=O)(=O)c2cccn3c(C)nnc23)cc1 | -1.65
5 | O=C(CSc1nnc2c(=O)n(-c3cccc(F)c3)ccn12)N1CCN(c2ccc(F)cc2)CC1 | 10.19
6 | COc1ccc(C(C)NC(=O)CCc2nnc3ccc(-c4ccc(C)cc4)nn23)cc1OC (stereo not drawn) | 15.87
7 | COc1ccc(-c2cc3c4nnc(SCC(=O)N(C)c5ccccc5)n4ccn3n2)cc1 | 5.6
8 | CCc1ccc(N(Cc2ccccc2F)S(=O)(=O)c2cccn3c(CC)nnc23)cc1 | 6.04
9 | COc1ccc(Cl)cc1NC(=O)CSc1nnc2c(=O)n(-c3ccc(C)c(C)c3)ccn12 | 15.8
10 | Cc1ccc(Cl)cc1NC(=O)Cn1nc2c(N3CCOCC3)nc3ccccc3n2c1=O | 0.47
11 | COc1ccc(-c2cc3c4nnc(SCC(=O)Nc5cccc(C)c5C)n4ccn3n2)cc1 | 2.16
12 | O=c1c2sccc2n2c(=O)n(Cc3cccc(Br)c3)nc2n1Cc1cccs1 | -22.43
13 | COc1ccc(-c2cc3c4nnc(SCC(=O)Nc5ccccc5F)n4ccn3n2)cc1 | 6.81
14 | COc1ccc(NC(=O)c2ccc3nn(CC(=O)Nc4ccc(C(F)(F)F)cc4)c(=O)n3c2)cc1 | -7.6
15 | Cc1cc2nn(CC(=O)Nc3cccc(C)c3C)c(=O)n2c(Nc2ccc(F)c(C)c2)n1 | 8.99
16 | COc1cccc(Oc2nccn3c(=O)n(CC(=O)NCc4cccs4)nc23)c1 | 11.61
17 | Cc1ccc(Sc2nccn3c(=O)n(CC(=O)Nc4cc(Cl)ccc4C)nc23)c(C)c1 | -1.75
18 | N#CCn1nc2n(Cc3ccc(F)cc3)c(=O)c3ccccc3n2c1=O | 3.36
19 | CCOc1ccc(NC(=O)Cn2nc3c(N4CCCC(C)C4)nccn3c2=O)cc1 (stereo not drawn) | 13.07
20 | Cc1ccc(-c2ccc3nnc(CCC(=O)NCc4ccc(C(F)(F)F)cc4)n3n2)cc1C | 11.76

Row | Structure (SMILES) | Inhibition [%]
21 | Cc1ccc(C)c(NC(=O)Cn2nc3c4cc(-c5ccc(C)c(C)c5)nn4ccn3c2=O)c1 | 5.73
22 | CCc1nnc2c(S(=O)(=O)N(Cc3cccc(OC)c3)c3ccc(F)cc3)cccn12 | -0.6
23 | CSc1ccc(CNC(=O)Cn2nc3c(Oc4cccc(C)c4C)nccn3c2=O)cc1 | 12.69
24 | Cc1cccc(-c2nc(CSc3nc4ccccc4n4c(C(C)C)nnc34)c(C)o2)c1 | 12.8
25 | CC(C)c1nnc2c(SCC(=O)Nc3ccc(F)cc3F)nc3ccccc3n12 | 13.12
26 | Cc1cccc(NC(=O)Cn2nc3c(SCc4ccccc4)nccn3c2=O)c1C | 5.49
27 | COc1ccc(NC(=O)Cn2nc3ccc(SCc4ccc(Cl)cc4)nn3c2=O)cc1 | 1.71
28 | Cc1ccc(CN(c2ccc(C(C)C)cc2)S(=O)(=O)c2cccn3c(C)nnc23)cc1 | 0.92
29 | CC(C)CCn1c(=O)c2ccccc2n2c(=O)n(CC#N)nc12 | 17.73
30 | CCOc1ccc(-n2ccn3c(SCC(=O)Nc4ccc(CC)cc4)nnc3c2=O)cc1 | 16.87
31 | COC(=O)c1cccc(NC(=O)Cn2nc3ccc(-c4ccccc4)nn3c2=O)c1 | -4.82
32 | O=C(CSc1nnc2ccc(C(=O)NCc3ccccc3)cn12)Nc1ccccc1Br | 13.28
33 | COc1ccc(NC(=O)Cn2nc3c(N4CCCC(C)C4)nccn3c2=O)cc1OC (stereo not drawn) | -1.27
34 | CC(C)NC(=O)Cn1nc2nc(Nc3ccc(F)cc3)ccn2c1=O | 12.23
35 | O=C(Cn1nc2ccc(SCc3ccc(Cl)cc3)nn2c1=O)NCc1ccc2c(c1)OCO2 | -1.27
36 | O=C(Cn1nc2c(SC3CCCCC3)nccn2c1=O)N1CCN(c2ccc(F)cc2)CC1 | 10.98
37 | COc1ccc(C(=O)CSc2nnc3c(=O)n(-c4ccccc4)ccn23)cc1OC | -1.19
38 | CSc1ccc(CNC(=O)Cn2nc3c(Oc4ccc(C)cc4)nccn3c2=O)cc1 | -2.38
39 | Cc1c(Cl)cccc1-n1ccn2c(=O)n(Cc3ccccc3Cl)nc2c1=O | -1.96

Tested on: Candida albicans
Conditions: Concentration 32 ug.mL-1; ASSAY_TEST Inhibition of Fungal Growth; detection method Absorption (OD530)

Row | Structure (SMILES) | Inhibition [%]
40 | Cc1ccc(NC(=O)Cn2nc3c(Oc4ccccc4)nccn3c2=O)c(Br)c1 | 0.27
41 | COC(=O)c1ccc(CN(c2cccc(F)c2)S(=O)(=O)c2ccc3nncn3c2)o1 | 2.51
42 | CCc1ccc(N(Cc2cccc(OC)c2)S(=O)(=O)c2cccn3cnnc23)cc1 | 4.11
43 | CCc1ccc(N(Cc2ccc(F)cc2)S(=O)(=O)c2cccn3c(C)nnc23)cc1 | 6.88
44 | O=C(CSc1nnc2c(=O)n(-c3cccc(F)c3)ccn12)N1CCN(c2ccc(F)cc2)CC1 | 2.58
45 | COc1ccc(C(C)NC(=O)CCc2nnc3ccc(-c4ccc(C)cc4)nn23)cc1OC (stereo not drawn) | 8.51
46 | COc1ccc(-c2cc3c4nnc(SCC(=O)N(C)c5ccccc5)n4ccn3n2)cc1 | 32.67
47 | CCc1ccc(N(Cc2ccccc2F)S(=O)(=O)c2cccn3c(CC)nnc23)cc1 | 4.59
48 | COc1ccc(Cl)cc1NC(=O)CSc1nnc2c(=O)n(-c3ccc(C)c(C)c3)ccn12 | 0.63
49 | Cc1ccc(Cl)cc1NC(=O)Cn1nc2c(N3CCOCC3)nc3ccccc3n2c1=O | 3.17
50 | COc1ccc(-c2cc3c4nnc(SCC(=O)Nc5cccc(C)c5C)n4ccn3n2)cc1 | 3.48
51 | O=c1c2sccc2n2c(=O)n(Cc3cccc(Br)c3)nc2n1Cc1cccs1 | 62.43
52 | COc1ccc(-c2cc3c4nnc(SCC(=O)Nc5ccccc5F)n4ccn3n2)cc1 | -0.08
53 | COc1ccc(NC(=O)c2ccc3nn(CC(=O)Nc4ccc(C(F)(F)F)cc4)c(=O)n3c2)cc1 | 4.22
54 | Cc1cc2nn(CC(=O)Nc3cccc(C)c3C)c(=O)n2c(Nc2ccc(F)c(C)c2)n1 | 3.16
55 | COc1cccc(Oc2nccn3c(=O)n(CC(=O)NCc4cccs4)nc23)c1 | 0.8
56 | Cc1ccc(Sc2nccn3c(=O)n(CC(=O)Nc4cc(Cl)ccc4C)nc23)c(C)c1 | 4.75
57 | N#CCn1nc2n(Cc3ccc(F)cc3)c(=O)c3ccccc3n2c1=O | 3.09
58 | CCOc1ccc(NC(=O)Cn2nc3c(N4CCCC(C)C4)nccn3c2=O)cc1 (stereo not drawn) | 0.78
59 | Cc1ccc(-c2ccc3nnc(CCC(=O)NCc4ccc(C(F)(F)F)cc4)n3n2)cc1C | 2.25

Row | Structure (SMILES) | Inhibition [%]
60 | Cc1ccc(C)c(NC(=O)Cn2nc3c4cc(-c5ccc(C)c(C)c5)nn4ccn3c2=O)c1 | -1.76
61 | CCc1nnc2c(S(=O)(=O)N(Cc3cccc(OC)c3)c3ccc(F)cc3)cccn12 | 3.42
62 | CSc1ccc(CNC(=O)Cn2nc3c(Oc4cccc(C)c4C)nccn3c2=O)cc1 | 0.27
63 | Cc1cccc(-c2nc(CSc3nc4ccccc4n4c(C(C)C)nnc34)c(C)o2)c1 | 8.07
64 | CC(C)c1nnc2c(SCC(=O)Nc3ccc(F)cc3F)nc3ccccc3n12 | -0.24
65 | Cc1cccc(NC(=O)Cn2nc3c(SCc4ccccc4)nccn3c2=O)c1C | 0.78
66 | COc1ccc(NC(=O)Cn2nc3ccc(SCc4ccc(Cl)cc4)nn3c2=O)cc1 | 48.76
67 | Cc1ccc(CN(c2ccc(C(C)C)cc2)S(=O)(=O)c2cccn3c(C)nnc23)cc1 | 1.03
68 | CC(C)CCn1c(=O)c2ccccc2n2c(=O)n(CC#N)nc12 | 2.65
69 | CCOc1ccc(-n2ccn3c(SCC(=O)Nc4ccc(CC)cc4)nnc3c2=O)cc1 | 2.31
70 | COC(=O)c1cccc(NC(=O)Cn2nc3ccc(-c4ccccc4)nn3c2=O)c1 | 4.96
71 | O=C(CSc1nnc2ccc(C(=O)NCc3ccccc3)cn12)Nc1ccccc1Br | 5.15
72 | COc1ccc(NC(=O)Cn2nc3c(N4CCCC(C)C4)nccn3c2=O)cc1OC (stereo not drawn) | -0.12
73 | CC(C)NC(=O)Cn1nc2nc(Nc3ccc(F)cc3)ccn2c1=O | 2.08
74 | O=C(Cn1nc2ccc(SCc3ccc(Cl)cc3)nn2c1=O)NCc1ccc2c(c1)OCO2 | 13.27
75 | O=C(Cn1nc2c(SC3CCCCC3)nccn2c1=O)N1CCN(c2ccc(F)cc2)CC1 | 0.3
76 | COc1ccc(C(=O)CSc2nnc3c(=O)n(-c4ccccc4)ccn23)cc1OC | 25.44
77 | CSc1ccc(CNC(=O)Cn2nc3c(Oc4ccc(C)cc4)nccn3c2=O)cc1 | 4.95
78 | Cc1c(Cl)cccc1-n1ccn2c(=O)n(Cc3ccccc3Cl)nc2c1=O | -2.16
